Data on 17 molecules can be found in PubChem BioAssay (NCATS).

Several values for one entry are separate records, joined by “and”; a condition that tells them apart may be missing. Identical values can stand only once. Records with an inconclusive call do not appear. A structure can be active in one record and inactive in another. Activity calls are given as the source filed them. Unless noted, the call rests on the fitted dose curve.

The nature of assay [1]: Cell Viability - BJ (AID 421).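 Further: potency means the concentration at half of the fitted maximal effect; cells exposed to compound for 40 hours at 37 °C before readout.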 Particulars: BJ fibroblast viability, qHTS. The method in brief: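 Quantitative HTS: ATP depletion in BJ cells after 40 hr compound exposure in complete culture medium, detected with CellTiter-Glo; AC50 from standard Hill fits.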
In general terms: In qHTS, concentration-response curves come from the screen itself.

Assay [2] in a line: Cell Viability - Hek293 (AID 427;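 active means compounds whose dose-response curve shows a full or clear partial loss of cell viability, called from curve shape rather than a numeric limit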;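 further: potency means the concentration at half of the fitted maximal effect; cells exposed to compound for 40 hours at 37 °C before reading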). Particulars: qHTS. The method in brief:
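AC50 values derive from Hill-modelled concentration-response of ATP-based luminescence, normalized between DMSO-only and 100 uM tamoxifen controls. Cells were exposed in complete culture medium for 40 hr at 37 °C before detection.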

The nature of assay [3]: Cell Viability - HepG2 (AID 433).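 Further: potency means the concentration at half of the fitted maximal effect; potency for ATP loss meaning cytotoxicity.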 The settings on record: qHTS. The method in brief:
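In this qHTS format, a 40 h, 37 °C compound incubation of HepG2 cells in complete medium precedes a 20 min CellTiter-Glo step at room temperature. Tamoxifen and doxorubicin serve as positive controls; Hill-equation fits yield AC50.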

Assay [4] in a line: Cell Viability - MRC5 (AID 434).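 Further: potency means the concentration at half of the fitted maximal effect; potency reflects cytotoxicity seen as loss of intracellular ATP.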 The settings on record: MRC5 lung fibroblast viability, qHTS. The method in brief: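 qHTS cytotoxicity in human lung fibroblast MRC5 cells; 40 hr treatment, 37 °C; cellular ATP by luciferase luminescence; DMSO = 0%, 100 uM tamoxifen = 100% inhibition; Hill-fit AC50.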
The nature of assay [5]: Cell Viability - SK-N-SH (AID 435).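 Further: potency means the concentration at half of the fitted maximal effect; compound exposure lasted 40 h at 37 °C.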 The settings on record: SK-N-SH neuroblastoma cell viability qHTS. In short, it runs like this: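 Human neuroblastoma line, 40 h exposure at 37 °C, ATP quantified via luciferase luminescence; DMSO and 100 uM tamoxifen define 0 and 100% inhibition for AC50 fitting.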
Assay [6] deals with Mitogen-activated protein kinase 10 (Mus musculus) (UniProt Q61831). Description: JNK3 AlphaScreen Assay (AID 530; active means well fitted curve in either direction with a large enough effect, not every such curve was filed as active;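 further: kinase came from lysate of stimulated human HepG2 cells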; further: potency means the concentration at half of the fitted maximal effect;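 on activity change, negative = inhibition: signal reports phosphorylation of biotinylated GST-cJun 1-79 at Ser73 with 10 µM ATP; on the % scale 0 is the no-effect control and ±100 the full control effect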). Particulars: JNK3 lysate, c-Jun phosphorylation; series mostly up to 57.1 µM. In short, it runs like this:
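Compound titrations were preincubated 15 minutes at room temperature with substrate, antibody and pre-activated JNK3-containing HepG2 lysate. Reactions were started with 10 uM ATP and stopped with EDTA-containing bead buffer for AlphaScreen detection.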
(Alpha assays give light when donor and acceptor beads are brought close together.)

The nature of assay [7]: Cell Viability - N2a (AID 540; active means well fitted curve in the direction sought with a large enough effect; an effect the other way counts as inactive or inconclusive;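 further: plate controls were DMSO alone for no effect and tamoxifen control for full effect; nearly all actives have a fitted effect of over 45% in size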). Particulars: N2a mouse neuroblastoma cell viability; activity change, negative = cytotoxicity: at 92.2 µM (top of the series). In short, it runs like this:
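Mouse neuroblastoma N2a cells, 1500/well, exposed to compounds 40 h at 37 °C in complete medium. Viability measured as cellular ATP by CellTiter-Glo luminescence; AC50 from Hill fits of concentration-response.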

Assay [8] in a line: Cell Viability - H-4-II-E (AID 543; active means well fitted curve in the direction sought with a large enough effect; an effect the other way counts as inactive or inconclusive; further: nearly all actives have a fitted effect of over 35% in size; further: potency means the concentration at half of the fitted maximal effect). Particulars: H-4-II-E rat hepatoma viability; series mostly up to 92.2 µM. In short, it runs like this: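 Rat hepatoma H-4-II-E cells, 1500 per well, treated 40 h at 37 °C in complete medium. Cellular ATP read by CellTiter-Glo luminescence; AC50 from Hill fits of concentration-response.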
Assay [9] can be described thus: Cell Viability - SH-SY5Y (AID 544; active means well fitted curve in the direction sought with a large enough effect; an effect the other way counts as inactive or inconclusive; further: nearly all actives have a fitted effect of over 55% in size; further: potency means the concentration at half of the fitted maximal effect;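 on viability change, negative = cytotoxic: 0% = DMSO alone and -100% = 100 µM tamoxifen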). Particulars: SH-SY5Y neuroblastoma cell viability; viability change, negative = cytotoxic: at 92.2 µM (top of the series). The method in brief:
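SH-SY5Y human neuroblastoma cells (1500/well) incubated 5 h, then compound-treated 40 h at 37 °C in complete medium. Viability read as intracellular ATP by CellTiter-Glo luminescence after 20 min; AC50 from Hill-equation fits of qHTS concentration-response.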

Assay [10] can be described thus: Stat Signaling Pathway (AID 446; active means well fitted curve in either direction with a large enough effect, not every such curve was filed as active;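 further: ME-180 cervical cancer cells given 40 pM IL-6 alongside compound; SIE-controlled beta-lactamase reporter measured as 460/530 nm FRET emission ratio; on the % scale 0 is the no-effect control and ±100 the full control effect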). The settings on record: ME-180 SIE beta-lactamase reporter, IL-6 stimulated, 5 h; at 38 µM (top of the series). The method in brief: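 IL-6/STAT signaling read in ME-180 cells via an SIE beta-lactamase reporter. Stimulus was 40 pM IL-6 (its AC50) for 5 hrs, so both activation and inhibition register.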
Assay [11] addresses Glucocorticoid receptor (Homo sapiens) (UniProt P04150). The experiment in a line: GR-GFP Redistribution (AID 450;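 active means compounds whose dose series gives a full or clear partial fitted curve of increased nuclear translocation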; further: potency means the concentration at half of the fitted maximal effect). Particulars: U2OS GR-GFP nuclear translocation, laser cytometry, 2 h.
The target is the same in assay [12]. The experiment in a line: GR-EFC Redistribution (AID 451). Further: potency means the concentration at half of the fitted maximal effect. The settings on record: CHO-K1 GR-EFC translocation, beta-gal luminescence, 2 h. In short, it runs like this:
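Translocation of GR-ED fusion to nuclear EA restores b-gal, read by luminescence after 1 h room-temperature detection. Engineered CHO-K1 biosensor cells, 1,000/well, exposed 2 h at 37 C to titrations up to 46 uM final.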

Assay [13] can be described thus: Cell Viability - Jurkat (AID 426;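 active means dose-dependent loss of cell ATP signal giving a full or clear fitted curve, ranked by lower potency value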; further: potency means the concentration at half of the fitted maximal effect). The settings on record: qHTS. The method in brief:
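Jurkat (Clone E6-1) cells, 5000/well in complete medium, exposed to compounds for 40 hr at 37C; intracellular ATP measured by CellTiter-Glo luminescence after 20 min at room temperature. AC50 from Hill fits.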

A short description of assay [14]: Cell Viability - NIH 3T3 (AID 541; active means well fitted curve in the direction sought with a large enough effect; an effect the other way counts as inactive or inconclusive; further: nearly all actives have a fitted effect of over 25% in size; further: potency means the concentration at half of the fitted maximal effect;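 on activity change, negative = cytotoxicity: plate controls were DMSO alone for no effect and tamoxifen positive control for full effect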). The settings on record: NIH 3T3 cell viability, qHTS; activity change, negative = cytotoxicity: at 92.2 µM (top of the series). In short, it runs like this: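 Mouse NIH 3T3 fibroblasts, 1000 cells/well, rested 5 hr at 37 °C, then exposed to compound for 40 hr at 37 °C in complete medium. Viability read as intracellular ATP by CellTiter-Glo luminescence; AC50 from Hill-equation fits of concentration-response data.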

Assay [15] in a line: Cell Viability - HUV-EC-C (AID 542; active means well fitted curve in the direction sought with a large enough effect; an effect the other way counts as inactive or inconclusive; further: on the % scale 0 is the no-effect control and ±100 the full control effect; nearly all actives have a fitted effect of over 35% in size). Particulars: HUV-EC-C endothelial cell viability, qHTS; series mostly up to 92.2 µM. The method in brief: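 HUV-EC-C human vascular endothelial cells, 1000/well, exposed to compound for 40 hr at 37 °C in complete medium. Intracellular ATP was read by CellTiter-Glo luminescence. AC50 came from Hill-equation fits of concentration-response data.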

Assay [16] is described as follows: Cell Viability - Renal Proximal Tubule (AID 545; active means well fitted curve in the direction sought with a large enough effect; an effect the other way counts as inactive or inconclusive;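 further: 0% = DMSO only and -100% = 100 µM tamoxifen; nearly all actives have a fitted effect of over 40% in size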). The settings on record: renal proximal tubule cells viability, primary cells of rat origin; activity change, negative = cytotoxicity: at 91.7 µM (top of the series). The method in brief: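 In this qHTS format, normal rat kidney-derived proximal tubule cells in complete culture medium receive compound titrations, then sit 40 hours at 37 °C before luciferase-based ATP quantitation; potency is reported as AC50 from concentration-response curves.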

The target of assay [17] is Cytochrome P450 1A2 (Homo sapiens) (UniProt P05177). The experiment in a line: p450-cyp1a2 (AID 410). Further: potency means the concentration at half of the fitted maximal effect.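 On activity change, negative = inhibition: -100% = full effect of reference inhibitor.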 The settings on record: recombinant CYP1A2, luciferin-ME demethylation, luminescence; series mostly up to 57 µM. The method in brief:
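20nM CYP1A2 with 100uM Luciferin-ME (at Km) in 100mM KPO4; compound preincubated 10 min, NADPH regeneration added, 60 min at room temperature. Luciferin quantified by luminescence after detection reagent; normalized to 57 uM furafylline.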

Assay [18] in a line: NFAT Signaling Pathway (AID 444; active means well fitted curve in either direction with a large enough effect, not every such curve was filed as active;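 further: carbachol stimulus at about its EC50 of 1 µM final; on the % scale 0 is the no-effect control and ±100 the full control effect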). The settings on record: Jurkat NFAT-bla M1, carbachol, beta-lactamase ratio, 5 h; at 38 µM (top of the series) unless noted. In short, it runs like this:
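Read-out: CCF4 FRET ratio (460 nm/530 nm) after 1 h RT dye loading, used for %activity and AC50 from titration series. Cells: Jurkat NFAT-β-lactamase/M1 line, treated with compound plus 1 uM carbachol for 5 h, 37 °C.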

Assay [19] in a line: AP1 Signaling Pathway (AID 357; active means well fitted curve in either direction with a large enough effect, not every such curve was filed as active;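 further: ME-180 reporter cells stimulated with EGF at its EC50 level; on the % scale 0 is the no-effect control and ±100 the full control effect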). Particulars: ME-180 (cervical carcinoma) AP-1-bla reporter, EGF-induced, beta-lactamase ratio, 5 h; at 38 µM (top of the series). The method in brief:
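A ratiometric CCF4 readout (405 nm excitation; 460 and 530 nm emission) quantified AP-1-driven beta-lactamase in ME-180 cells after 5 h with compound and EC50 EGF; AC50 values were derived for activators and inhibitors.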

Chain of Cytochrome P450 1A2 (Homo sapiens) (P05177 whole entry, looked up): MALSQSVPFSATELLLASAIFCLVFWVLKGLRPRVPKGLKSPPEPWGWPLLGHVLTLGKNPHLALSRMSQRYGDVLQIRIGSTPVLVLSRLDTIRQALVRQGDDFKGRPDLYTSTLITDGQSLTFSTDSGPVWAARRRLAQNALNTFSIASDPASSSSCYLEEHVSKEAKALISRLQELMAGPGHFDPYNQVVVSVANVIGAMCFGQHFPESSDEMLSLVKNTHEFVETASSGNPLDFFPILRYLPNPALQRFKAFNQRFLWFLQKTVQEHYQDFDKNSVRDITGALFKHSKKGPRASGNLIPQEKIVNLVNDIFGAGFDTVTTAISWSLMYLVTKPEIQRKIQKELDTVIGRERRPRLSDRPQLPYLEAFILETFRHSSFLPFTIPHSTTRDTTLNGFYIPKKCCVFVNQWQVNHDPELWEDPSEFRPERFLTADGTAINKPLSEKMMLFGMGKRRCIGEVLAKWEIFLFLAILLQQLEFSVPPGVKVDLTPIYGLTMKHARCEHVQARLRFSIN
Chain of Glucocorticoid receptor (Homo sapiens) (P04150 whole entry, looked up): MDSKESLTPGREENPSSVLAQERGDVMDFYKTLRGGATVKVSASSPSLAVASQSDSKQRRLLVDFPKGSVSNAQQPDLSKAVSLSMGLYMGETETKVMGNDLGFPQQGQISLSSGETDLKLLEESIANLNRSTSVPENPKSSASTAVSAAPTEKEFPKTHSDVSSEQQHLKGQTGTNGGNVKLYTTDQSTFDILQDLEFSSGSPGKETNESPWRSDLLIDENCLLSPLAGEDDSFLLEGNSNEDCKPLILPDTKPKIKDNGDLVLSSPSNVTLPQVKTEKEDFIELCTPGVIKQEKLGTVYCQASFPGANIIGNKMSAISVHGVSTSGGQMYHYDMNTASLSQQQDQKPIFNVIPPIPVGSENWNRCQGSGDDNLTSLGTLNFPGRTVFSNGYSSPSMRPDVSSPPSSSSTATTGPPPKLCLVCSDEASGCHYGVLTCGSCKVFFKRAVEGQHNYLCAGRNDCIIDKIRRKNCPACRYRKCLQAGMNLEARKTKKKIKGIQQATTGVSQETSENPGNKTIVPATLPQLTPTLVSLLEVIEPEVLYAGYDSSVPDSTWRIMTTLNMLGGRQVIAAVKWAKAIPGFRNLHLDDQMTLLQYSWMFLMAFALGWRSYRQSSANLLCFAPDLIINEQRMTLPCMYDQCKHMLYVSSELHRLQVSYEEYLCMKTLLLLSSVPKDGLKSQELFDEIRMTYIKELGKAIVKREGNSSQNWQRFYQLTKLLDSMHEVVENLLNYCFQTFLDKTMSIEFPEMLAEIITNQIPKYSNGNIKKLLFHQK

Regarding `CC(C)NCC(O)COc1cccc2ccccc12` (centres undefined), the Potency in [1] is > 92 µM (inactive); in assay [2], > 92 µM (inactive); in assay [3] it was > 92 µM (inactive); in assay [4] it was > 92 µM (inactive); in [5] it was > 92 µM (inactive); in assay [8] it was 39.8 µM (active). Moreover, the Potency result in [6], in [7] and in assay [9] was “inactive” throughout.
Turning to `Ic1ccc(N2CCN(Cc3c[nH]c4ncccc34)CC2)cc1`, in [10], the activity, negative = inhibition is -23% (inactive). Besides, the Potency in [11] and in [12] was > 46 µM (inactive) in each case.
Turning to `CN(C)CCC(c1ccc(Cl)cc1)c1ccccn1` (centres undefined), the Potency in assay [1], in assay [13], in [2], in assay [3], in [4] and in assay [5] was > 92 µM (inactive) in each case. In addition, the Potency entry in assay [6], in assay [7], in [14], in assay [15], in assay [8] and in assay [9] was “inactive” throughout. Also, the activity change, negative = cytotoxicity in assay [16] is -6.06% (inactive).
For the molecule `CC(C)NC[C@H](O)COc1cccc2[nH]ccc12`, in assay [11], the Potency was > 46 µM (inactive). The Potency result in assay [6] is “inactive”.
As for `C#C[C@]1(O)CC[C@H]2[C@@H]3CCc4cc(O)ccc4[C@H]3CC[C@@]21C`, the Potency in assay [1] is > 92 µM (inactive); in [2], > 92 µM (inactive); in assay [3], > 92 µM (inactive); in assay [5], 25.5 µM (inactive); in assay [8], 20 µM (active); in assay [9], 31.6 µM (active). Besides, the Potency entry in assay [6], in assay [7] and in [14] was “inactive” in each case.
Consider `COc1cc(CNC(=O)CCCC/C=C/C(C)C)ccc1O`, for which the Potency in [1], in assay [13], in assay [2], in assay [3], in assay [4] and in [5] was > 92 µM (inactive) in each case. Further, the Potency in assay [14] is 5.01 µM (active). In addition, the Potency entry in [6], in assay [7] and in assay [8] was “inactive” in each case. Moreover, the activity change, negative = cytotoxicity in assay [16] is -16.6% (inactive).
`CN1CCC[C@H]1c1cccnc1`: the Potency in [1], in assay [13], in [2], in assay [3], in assay [4] and in assay [5] was > 92 µM (inactive) each time. The Potency result in [6], in [7], in [14], in assay [15], in assay [8] and in assay [9] was “inactive” each time. The activity change, negative = cytotoxicity in [16] was 3.04% (inactive).
For `COC1=C(OC)C(=O)c2ccccc2C1=O`, the Potency in assay [17] was 3.98 µM (active); in [11], > 46 µM (inactive); in assay [12] it was > 46 µM (inactive). Moreover, the activity change, negative = inhibition in assay [18] was -8.88% (inactive).
Consider `O=C(O)c1cc(=O)c2ccccc2[nH]1`, for which the activity change, negative = inhibition in assay [19] is 5.32% (inactive). In addition, the Potency in [11] was > 46 µM (inactive). In addition, the Potency entry in [6] is “inactive”.
Consider `Nc1nc2ccc([N+](=O)[O-])cc2s1`, for which the Potency in assay [1], in [13], in assay [2], in assay [3], in [4] and in assay [5] was > 92 µM (inactive) throughout. Moreover, the Potency entry in [6] and in assay [15] was “inactive” throughout.
Regarding `S=c1[nH]c2ccccc2s1`, the Potency in assay [1], in [13], in assay [2], in assay [3], in assay [4] and in assay [5] was > 92 µM (inactive) throughout. The Potency entry in assay [6], in [7], in assay [15], in [8] and in assay [9] was “inactive” each time. Further, the activity change, negative = cytotoxicity in assay [14] is -146% (active); in assay [16] it was -20.5% (inactive).
For `N=c1ccn2c(n1)O[C@H]1[C@H](O)[C@@H](CO)O[C@H]12`, the Potency result in assay [17] and in assay [6] was “inactive” throughout. Further, the Potency in [11] and in assay [12] was > 46 µM (inactive) each time.
As to `O=Nc1ccc2oc(=O)ccc2c1`, in [19], the activity change, negative = inhibition is 22.8% (inactive). For the same molecule, the Potency in assay [11] and in assay [12] was > 46 µM (inactive) in each case. Also, in [6], the Potency result is “inactive”.
On to `CCCCCCCCCCCCCCCCCC(=O)O`, for which the Potency in assay [1], in assay [13], in assay [2], in [3], in [4] and in assay [5] was > 92 µM (inactive) throughout. For the same molecule, the Potency entry in assay [6], in [7], in assay [14], in [15], in [8] and in assay [9] was “inactive” throughout. In addition, the activity change, negative = cytotoxicity in assay [16] is -6.5% (inactive).
Regarding `O=C(O)c1cc(O)c(O)c(O)c1`, the Potency in assay [1], in assay [3] and in assay [4] was > 92 µM (inactive) in each case. Also, the Potency result in [6], in [7] and in assay [15] was “inactive” in each case. Also, the values for the activity change, negative = cytotoxicity in [14] and in assay [16] were -98.1% (active) and -19.1% (inactive), respectively.
In the case of `Oc1cc2c(cc1O)CN(C(=S)NCCc1ccc(Cl)cc1)CCC2`, the Potency is 12.6 µM (active) and 20 µM (active) in [17]; > 46 µM (inactive) in [11]; “inactive and 10 µM (active)” in assay [6]. In addition, the activity, negative = inhibition in assay [10] is 6.62% (inactive).
As for `c1ccc2sc(SSc3nc4ccccc4s3)nc2c1`, the Potency in assay [1], in [13], in assay [2], in assay [3], in assay [4] and in [5] was > 92 µM (inactive) throughout. Moreover, the Potency result in [6], in [7], in assay [14], in assay [15], in assay [8] and in assay [9] was “inactive” in each case. Further, the activity change, negative = cytotoxicity in assay [16] is -1.46% (inactive).
